Laboratory results from PubChem BioAssay AID1159580 (chemical genetic matrix, 2015).
Out of some 5,500 compounds screened, about 2,000 (36%) were called active. Roughly 18% stayed inconclusive and do not appear here. Cut-off read from the data, not from the text of the source: active = normalized growth mostly below about 0.91 (no sharp cut-off); inconclusive = no clear call, values can overlap the other calls; inactive = mostly above about 0.92. The list shows a part of the results.

Assay: chemical genetic growth profiling, strain panel (AID 1159580);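 note: tested at 20 µM; growth read once vehicle control cultures reached saturation at 30 °C; 1 = growth at the plate median or of vehicle wells; lower values mean less growth of the strain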
Details: growth OD

Measured: normalized growth

FC(F)(F)c1cccc(N2CCNCC2)c1
inactive: S. cerevisiae deletion strains, locus YJL187C, strain SWE1, active compounds read low 0.999 | S. cerevisiae deletion strains, locus YJR043C, strain POL32, active compounds read low 1 | S. cerevisiae deletion strains, locus YJR075W, strain HOC1, active compounds read low 0.958 | S. cerevisiae deletion strains, locus YKL009W, strain mrt4, active compounds read low 1 | S. cerevisiae deletion strains, locus YKL068W, active compounds read low 0.997 | S. cerevisiae deletion strains, locus YKL085W, strain MDH1 (second series), active compounds read low 0.995 | S. cerevisiae deletion strains, locus YKL085W, strain MDH1, active compounds read low 0.995 | S. cerevisiae deletion strains, locus YKL160W, strain elf1, active compounds read low 0.988 | S. cerevisiae deletion strains, locus YKL190W, strain CNB1, active compounds read low 1.01 | S. cerevisiae deletion strains, locus YKR001C, strain vps1, active compounds read low 0.992 | S. cerevisiae deletion strains, locus YKR026C, strain gcn3, active compounds read low 1 | S. cerevisiae deletion strains, locus YKR091W, strain srl3, active compounds read low 0.997 | S. cerevisiae deletion strains, locus YLL001W, strain dnm1, active compounds read low 0.982 | S. cerevisiae deletion strains, locus YLL026W, active compounds read low 0.991 | S. cerevisiae deletion strains, locus YLL041C, strain sdh2, active compounds read low 1 | S. cerevisiae deletion strains, locus YLR027C, strain aat2, active compounds read low 0.993 | S. cerevisiae deletion strains, locus YLR039C, strain RIC1, active compounds read low 1.04 | S. cerevisiae deletion strains, locus YLR058C, strain SHM2, active compounds read low 1.01 | S. cerevisiae deletion strains, locus YLR102C, strain apc9, active compounds read low 0.984 | S. cerevisiae deletion strains, locus YLR221C, strain rsa3, active compounds read low 0.993 | S. cerevisiae deletion strains, locus YLR258W, strain gsy2, active compounds read low 0.981 | S. cerevisiae deletion strains, locus YLR262C, strain YPT6 (second series), active compounds read low 0.981 | S. cerevisiae deletion strains, locus YLR262C, strain YPT6, active compounds read low 0.991 | S. cerevisiae deletion strains, locus YLR268W, strain sec22, active compounds read low 0.993 | S. cerevisiae deletion strains, locus YLR320W, strain mms22, active compounds read low 0.968 | S. cerevisiae deletion strains, locus YLR330W, strain CHS5, active compounds read low 1 | S. cerevisiae deletion strains, locus YLR342W, strain FKS1 (second series), active compounds read low 0.937 | S. cerevisiae deletion strains, locus YLR342W, strain FKS1, active compounds read low 0.997 | S. cerevisiae deletion strains, locus YLR357W, strain rsc2, active compounds read low 0.989 | S. cerevisiae deletion strains, locus YLR370C, strain arc18, active compounds read low 1.01 | S. cerevisiae deletion strains, locus YLR371W, strain rom2, active compounds read low 0.98 | S. cerevisiae deletion strains, locus YLR384C, strain iki3, active compounds read low 0.975 | S. cerevisiae deletion strains, locus YLR418C, strain cdc73, active compounds read low 0.992 | S. cerevisiae deletion strains, locus YML016C, strain PPZ1, active compounds read low 1.01 | S. cerevisiae deletion strains, locus YML032C, strain rad52, active compounds read low 0.965 | S. cerevisiae deletion strains, locus YML120C, strain ndi1, active compounds read low 0.999 | S. cerevisiae deletion strains, locus YML124C, strain tub3, active compounds read low 0.991 | S. cerevisiae deletion strains, locus YMR058W, strain fet3, active compounds read low 1.01 | S. cerevisiae deletion strains, locus YMR078C, strain ctf18, active compounds read low 0.986 | S. cerevisiae deletion strains, locus YMR125W, strain sto1, active compounds read low 0.968 | S. cerevisiae deletion strains, locus YMR129W, active compounds read low 1.01 | S. cerevisiae deletion strains, locus YMR205C, strain PFK2, active compounds read low 0.965 | S. cerevisiae deletion strains, locus YMR223W, strain ubp8, active compounds read low 0.981 | S. cerevisiae deletion strains, locus YMR231W, strain pep5, active compounds read low 0.999 | S. cerevisiae deletion strains, locus YMR263W, strain SAP30, active compounds read low 0.999 | S. cerevisiae deletion strains, locus YMR307W, strain GAS1, active compounds read low 0.996 | S. cerevisiae deletion strains, locus YNL067W, strain RPL9B, active compounds read low 1.01 | S. cerevisiae deletion strains, locus YNL071W, strain lat1, active compounds read low 0.996 | S. cerevisiae deletion strains, locus YNL153C, strain GIM3, active compounds read low 1.01 | S. cerevisiae deletion strains, locus YNL209W, strain ssb2, active compounds read low 0.994 | S. cerevisiae deletion strains, locus YNL233W, strain BNI4, active compounds read low 1 | S. cerevisiae deletion strains, locus YNL248C, strain rpa49, active compounds read low 1 | S. cerevisiae deletion strains, locus YNL250W, strain rad50, active compounds read low 1.01 | S. cerevisiae deletion strains, locus YNL271C, strain bni1, active compounds read low 0.978 | S. cerevisiae deletion strains, locus YNL298W, strain CLA4, active compounds read low 0.992 | S. cerevisiae deletion strains, locus YNL307C, strain MCK1, active compounds read low 0.992 | S. cerevisiae deletion strains, locus YNL322C, strain KRE1 (second series), active compounds read low 0.986 | S. cerevisiae deletion strains, locus YNR049C, strain mso1, active compounds read low 1.01 | S. cerevisiae deletion strains, locus YNR052C, strain pop2, active compounds read low 0.985 | S. cerevisiae deletion strains, locus YOL006C, strain TOP1, active compounds read low 1.04 | S. cerevisiae deletion strains, locus YOL012C, strain htz1 0.923 | S. cerevisiae deletion strains, locus YOL147C, strain pex11, active compounds read low 0.989 | S. cerevisiae deletion strains, locus YOR001W, strain rrp6, active compounds read low 0.985 | S. cerevisiae deletion strains, locus YOR061W, strain CKA2, active compounds read low 1.01 | S. cerevisiae deletion strains, locus YOR069W, strain VPS5, active compounds read low 1 | S. cerevisiae deletion strains, locus YOR070C, strain gyp1, active compounds read low 0.995 | S. cerevisiae deletion strains, locus YOR080W, strain dia2, active compounds read low 0.98 | S. cerevisiae deletion strains, locus YOR083W, strain WHI5, active compounds read low 1.03 | S. cerevisiae deletion strains, locus YOR106W, strain vam3, active compounds read low 1 | S. cerevisiae deletion strains, locus YOR136W, strain idh2, active compounds read low 0.987 | S. cerevisiae deletion strains, locus YOR144C, strain elg1, active compounds read low 0.983 | S. cerevisiae deletion strains, locus YOR184W, strain ser1, active compounds read low 1.03 | S. cerevisiae deletion strains, locus YOR265W, strain rbl2, active compounds read low 0.993 | S. cerevisiae deletion strains, locus YOR270C, strain vph1, active compounds read low 1.07 | S. cerevisiae deletion strains, locus YOR290C, strain snf2, active compounds read low 0.973 | S. cerevisiae deletion strains, locus YOR316C, strain cot1, active compounds read low 0.997 | S. cerevisiae deletion strains, locus YPL051W, strain arl3, active compounds read low 0.993 | S. cerevisiae deletion strains, locus YPL055C, strain LGE1, active compounds read low 1 | S. cerevisiae deletion strains, locus YPL078C, strain atp4, active compounds read low 1.01 | S. cerevisiae deletion strains, locus YPL106C, strain sse1, active compounds read low 0.947 | S. cerevisiae deletion strains, locus YPL240C, strain hsp82, active compounds read low 0.989 | S. cerevisiae deletion strains, locus YPR119W, strain clb2, active compounds read low 0.984 | S. cerevisiae deletion strains, locus YPR141C, strain kar3, active compounds read low 0.988 | S. cerevisiae deletion strains, locus YPR163C, strain tif3, active compounds read low 0.989 | S. cerevisiae deletion strains, locus YPR167C, strain met16, active compounds read low 0.988 | S. cerevisiae deletion strains, strain wtn01, active compounds read low 0.966 | S. cerevisiae strains, strain wild type, active compounds read low 1.01
